{"source": "PubChem BioAssay AID651832", "about": "(Vanderbilt Specialized Chemistry Center, 2012)", "test": "binding inhibition across receptor and channel panel – biochemical, Eurofins PanLabs, competition binding, selectivity assay for M5 PAM project, profiling panel (AID 651832)", "settings": "at 10 µM, stronger effect = higher value; for inhibition: Eurofins PanLabs radioligand binding panel", "data": [{"compound": "O=C1C(=O)N(CCOc2ccccc2)c2ccc(OC(F)(F)F)cc21", "values": [{"measurement": "inhibition", "setting": "measured here: adenosine A3 binding", "value": 57, "unit": "%"}, {"measurement": "inhibition", "setting": "measured here: adrenergic alpha1A binding", "value": 71, "unit": "%"}, {"measurement": "inhibition", "setting": "measured here: adrenergic alpha1B binding", "value": 66, "unit": "%"}, {"measurement": "inhibition", "setting": "measured here: cannabinoid CB1 binding", "value": 72, "unit": "%"}, {"measurement": "inhibition", "setting": "measured here: dopamine D1 binding", "value": 73, "unit": "%"}, {"measurement": "inhibition", "setting": "measured here: dopamine D3 binding", "value": 59, "unit": "%"}, {"measurement": "inhibition", "setting": "measured here: glucocorticoid receptor binding", "value": 88, "unit": "%"}, {"measurement": "inhibition", "setting": "measured here: hERG binding", "value": 21, "unit": "%"}, {"measurement": "inhibition", "setting": "measured here: histamine H2 binding", "value": 95, "unit": "%"}, {"measurement": "inhibition", "setting": "measured here: mu opioid binding", "value": 78, "unit": "%"}, {"measurement": "inhibition", "setting": "measured here: muscarinic M2 binding", "value": -2, "unit": "%"}, {"measurement": "inhibition", "setting": "measured here: norepinephrine transporter binding", "value": 77, "unit": "%"}, {"measurement": "inhibition of radioligand binding, muscarinic M1", "value": 22, "unit": "%"}]}]}
